Counter-ions that a name gives are not always drawn.
System: NCI-H1688
Assay: inhibition of cell viability relative to untreated control (fraction); higher = stronger growth inhibition, active = 0.5 or more
Settings: 30 µM; 24 h
Summary of the method: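 Inhibition of cell viability appears as a fraction, based on viability relative to untreated cells. The assay used NCI-H1688 small cell lung cancer cells seeded in 96-well plates at 3 × 10^3 cells/well, treated one day later with a natural compound library (TargetMol) at 30 µM for 24 h at 37°C and 5% CO2. Absorbance at 450 nm with Cell Counting Kit-8 was recorded in triplicate.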

| SMILES | inhibition of cell viability |
| --- | --- |
| CNC[C@H](O)c1ccc(O)c(O)c1 [Epinephrine bitartrate] | 0.0849 (inactive) |
| O=c1c2cc(O)c(O)cc2oc2cc(O)c([C@@H]3O[C@H](CO)[C@@H](O)[C@H](O)[C@H]3O)c(O)c12 [Mangiferin] | -0.186 (inactive) |
| C[C@@H]1O[C@@H](O[C@H]2[C@H](O[C@H]3CC[C@@]4(C)[C@@H](CC[C@]5(C)[C@@H]4CC=C4[C@@H]6CC(C)(C)CC[C@]6(C(=O)O[C@@H]6O[C@H](CO[C@@H]7O[C@H](CO)[C@@H](O[C@@H]8O[C@@H](C)[C@H](O)[C@@H](O)[C@H]8O)[C@H](O)[C@H]7O)[C@@H](O)[C@H](O)[C@H]6O)CC[C@]45C)[C@]3(C)CO)OC[C@H](O)[C@@H]2O)[C@H](O)[C@H](O)[C@H]1O [Hederacoside C] | 0.239 (inactive) |
| NC[C@H]1O[C@H](O[C@H]2[C@H](O)[C@@H](O[C@H]3O[C@H](CO)[C@@H](O)[C@H](N)[C@H]3O)[C@H](N)C[C@@H]2N)[C@H](O)[C@@H](O)[C@@H]1O [Kanamycin sulfate] | 0.154 (inactive) |
| Nc1ncnc2c1ncn2[C@@H]1O[C@H](COP(=O)(O)OP(=O)(O)OP(=O)(O)O)[C@@H](O)[C@H]1O [Adenosine disodium triphosphate] | 0.0565 (inactive) |
| C[C@]12CC[C@@H]3c4ccc(O)cc4CC[C@H]3[C@@H]1C[C@@H](O)[C@@H]2O [Estriol] | 0.0233 (inactive) |
| COc1ccc(-c2cc(=O)c3c(O)c(OC)c(O[C@@H]4O[C@H](CO[C@@H]5O[C@@H](C)[C@H](O)[C@@H](O)[C@H]5O)[C@@H](O)[C@H](O)[C@H]4O)cc3o2)cc1 [Pectolinarin] | 0.194 (inactive) |
| C[C@H]1[C@H](C)CC[C@]2(C(=O)O)CC[C@]3(C)C(=CC[C@@H]4[C@@]5(C)CC[C@H](O)C(C)(C)[C@@H]5CC[C@]43C)[C@H]12 [Ursolic acid] | 1.01 (active) |
| CC(C)C1=CC2=CC[C@@H]3[C@](C)(CCC[C@@]3(C)C(=O)O)[C@H]2CC1 [Abietic Acid] | 0.0466 (inactive) |
| COc1ccc(-c2cc(=O)c3c(O)cc(O[C@@H]4O[C@H](CO[C@@H]5O[C@@H](C)[C@H](O)[C@@H](O)[C@H]5O)[C@@H](O)[C@H](O)[C@H]4O)cc3o2)cc1O [Diosmin] | -0.00104 (inactive) |
| CC(C)=CCC[C@](C)(O[C@@H]1O[C@H](CO)[C@@H](O)[C@H](O)[C@H]1O)[C@H]1CC[C@]2(C)[C@@H]1[C@H](O)C[C@@H]1[C@@]3(C)CC[C@H](O)C(C)(C)[C@@H]3[C@@H](O[C@@H]3O[C@H](CO)[C@@H](O)[C@H](O)[C@H]3O[C@@H]3OC[C@@H](O)[C@H](O)[C@H]3O)C[C@]12C [Notoginsenoside R1] | -0.0107 (inactive) |
| COc1cc2ccc(=O)oc2cc1O [Scopoletin] | -0.00563 (inactive) |
| O=C1O[C@H]([C@@H](O)CO)C(O)=C1OP(=O)(O)O [Sodium L-ascorbyl-2-phosphate] | 0.0357 (inactive) |
| Cn1c(=O)c2c(ncn2C)n(C)c1=O [Caffeine] | 0.0548 (inactive) |
| C[C@@]12C[C@@]3(O)O[C@@H](O1)[C@]1(COC(=O)c4ccccc4)[C@H]3C[C@@]12O[C@@H]1O[C@H](CO)[C@@H](O)[C@H](O)[C@H]1O [Paeoniflorin] | 0.068 (inactive) |
| O=C(O)C=CC=Cc1ccccc1 [5-Phenyl-2,4-pentadienoic acid] | -0.102 (inactive) |
| COc1ccc(C2CC(=O)c3c(O)cc(OC4OC(COC5OC(C)C(O)C(O)C5O)C(O)C(O)C4O)cc3O2)cc1OC (stereo not drawn) [Methyl hesperidin] | 0.00735 (inactive) |
| CC1(C)O[C@H]2CC(=O)OC[C@]23[C@H]2CC[C@@]4(C)[C@H](c5ccoc5)OC(=O)[C@H]5O[C@]54[C@]2(C)C(=O)C[C@@H]13 [Limonin] | -0.0414 (inactive) |
| C=C[C@](C)(O)CC[C@@H]1[C@@]2(C)CCCC(C)(C)[C@@H]2CC[C@@]1(C)O [Sclareol] | 0.318 (inactive) |
| C[C@H]1CC[C@@]2(OC1)O[C@H]1C[C@H]3[C@@H]4CC[C@@H]5C[C@@H](O)CC[C@]5(C)[C@H]4CC[C@]3(C)[C@H]1[C@@H]2C [Sarsasapogenin] | -0.0422 (inactive) |
| C[C@H]1[C@H](C)CC[C@]2(C(=O)O[C@@H]3O[C@H](CO[C@@H]4O[C@H](CO)[C@@H](O[C@@H]5O[C@@H](C)[C@H](O)[C@@H](O)[C@H]5O)[C@H](O)[C@H]4O)[C@@H](O)[C@H](O)[C@H]3O)CC[C@]3(C)C(=CC[C@@H]4[C@@]5(C)C[C@@H](O)[C@H](O)[C@@](C)(CO)[C@@H]5[C@H](O)C[C@]43C)[C@H]12 [Madecassoside] | 0.808 (active) |
| COc1cc(O)c(C(C)=O)c(OC)c1 [Xanthoxyline] | -0.308 (inactive) |
| C=CC1=C(C)c2cc3[nH]c(cc4nc(cc5[nH]c(cc1n2)c(C)c5CCC(=O)O)C(CCC(=O)O)=C4C)c(C)c3C=C [Protoporphyrin IX] | 0.863 (active) |
| O=c1c(-c2ccc(O)cc2)coc2cc(O)cc(O)c12 [Genistein] | 0.7 (active) |
| CC[C@H]1OC(=O)[C@H](C)[C@@H](O[C@H]2C[C@@](C)(OC)[C@@H](O)[C@H](C)O2)[C@H](C)[C@@H](O[C@@H]2O[C@H](C)C[C@H](N(C)C)[C@H]2O)[C@](C)(O)C[C@@H](C)C(=O)[C@H](C)[C@@H](O)[C@]1(C)O [Erythromycin] | 0.0155 (inactive) |
| Nc1ccccc1C(=O)CC(N)C(=O)O (stereo not drawn) [Kynurenine] | -0.292 (inactive) |
| CC1C(=O)OC2C(O)C34C5CC(C(C)(C)C)C36C(OC(=O)C6O)OC4(C(=O)O5)C12O (stereo not drawn) [Ginkgolide B] | -0.0261 (inactive) |
| C[C@]12CC[C@@H]3c4ccc(O)cc4CC[C@H]3[C@@H]1CC[C@@H]2O [Estradiol] | 0.296 (inactive) |
